High-throughput results from PubChem.
ST2 inh – IL1RL1 inhibition. Q01638. AlphaLISA ST2-Fc/biotin-IL-33 interaction, 1 h. inhibition, % for hits at 17 µM. 78,000 compounds, 2.3% hits; in the data active = inhibition above about 30%
Target sequence (Q01638 whole entry, looked up): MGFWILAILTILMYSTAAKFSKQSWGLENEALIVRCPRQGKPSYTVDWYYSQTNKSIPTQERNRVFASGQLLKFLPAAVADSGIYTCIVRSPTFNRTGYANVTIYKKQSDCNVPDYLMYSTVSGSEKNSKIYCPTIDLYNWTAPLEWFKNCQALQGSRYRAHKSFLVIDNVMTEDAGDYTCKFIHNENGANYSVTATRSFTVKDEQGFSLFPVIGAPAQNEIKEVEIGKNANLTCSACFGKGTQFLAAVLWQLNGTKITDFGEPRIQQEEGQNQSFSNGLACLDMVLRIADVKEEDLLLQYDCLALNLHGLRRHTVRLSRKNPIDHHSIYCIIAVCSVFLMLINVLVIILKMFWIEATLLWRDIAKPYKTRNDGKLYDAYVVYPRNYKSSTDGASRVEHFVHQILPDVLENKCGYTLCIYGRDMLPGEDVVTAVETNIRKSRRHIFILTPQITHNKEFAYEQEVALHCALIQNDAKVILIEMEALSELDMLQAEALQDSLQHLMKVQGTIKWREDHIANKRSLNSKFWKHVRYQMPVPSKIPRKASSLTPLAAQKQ
Each line names hits and unclear results; the compound was inactive in the other large screens; ! = not confirmed by another sample. This excerpt belongs to a sample that is enriched for hits.

Cc1nn(C(=O)C2CC2)c(C)c1Sc1ccccc1	none
COc1ccc(C2=N/C(=C\c3ccc(SC)cc3)C(=O)O2)cc1[N+](=O)[O-]	none
CN1C(=O)C(O)(CC(=O)c2cccc([N+](=O)[O-])c2)c2ccccc21 (stereo not drawn)	none
O=[N+]([O-])c1ccc(N2CCN(S(=O)(=O)c3ccccc3)CC2)cc1NCC1CCCO1 (stereo not drawn)	none
O=C(O)C1CC=CCC1C(=O)Nc1ccccc1 (stereo not drawn)	none
Cc1ccc(C(=O)C(NC(=O)c2cccs2)Nc2ccc(S(N)(=O)=O)cc2)cc1 (stereo not drawn)	none
CCOc1ccc(C2C3=C(CCCC3=O)NC3=C2C(=O)c2ccccc23)cc1 (stereo not drawn)	ST2 inh 36.0%
Cc1cccc2nc(CSC3=Nc4ccccc4C4=NC(c5ccccc5)C(=O)N34)cc(=O)n12 (stereo not drawn)	none
C=CCc1cc(OC)c(O)c(-c2cc(CC=C)cc(OC)c2O)c1	ST2 inh 41.0%
Cc1cc(C)n(-c2cccc3cccnc23)n1	none
Cc1cc(C)cc(OCCN(C)Cc2cc3n(n2)CCNC3)c1	none
CC(C)OC(=O)c1c(NC(=O)CSc2ncccn2)sc2c1CCCC2	none
c1csc(C2=Nn3c(nnc3-c3ccc4c(c3)OCO4)SC2)c1	none
COc1ccc2c(c1)C(C)(C)C1(C=Cc3cc([N+](=O)[O-])cc(OC)c3O1)N2C (stereo not drawn)	ST2 inh 73%
OC(COCc1ccccc1)CN1CCOCC1 (stereo not drawn)	none
O=C1CSC(c2ccccc2Cl)N1c1ccccc1 (stereo not drawn)	none
CCOC(=O)C1(CCc2ccccc2)CCCN(C(=O)CCc2cnn(C)c2)C1 (stereo not drawn)	none
O=c1c(Oc2ccc(F)cc2)coc2c(O)c(O)ccc12	ST2 inh 41.0%
C=CCN(CC=C)S(=O)(=O)c1ccc(C(=O)Nc2nc3c(s2)CC(C)CC3)cc1 (stereo not drawn)	none
CCSc1nnc(-c2cccnc2)n1Cc1ccccc1	none
CCCCOc1ccc(C2=N/C(=C\c3ccc([N+](=O)[O-])cc3)C(=O)O2)cc1	none
O=C(CSc1nnc(NC(=O)c2ccccc2Cl)s1)Nc1ccc([N+](=O)[O-])cc1	none
COc1ccc(NC(=O)c2ccc(-c3ccccc3)cc2)c([N+](=O)[O-])c1	none
CC1CCN(c2ncnc3ccccc23)CC1	none
CC(=O)c1cc2c(N)c(C(=O)c3ccc(Cl)cc3)sc2nc1C	ST2 inh 38%
CCC(=O)c1ccc(OCC(=O)N2CCCC(C(=O)c3ccccn3)C2)cc1 (stereo not drawn)	none
Cc1cc(C)c([N+](=O)[O-])cc1-c1ccc(C=C2C(=O)NC(=O)NC2=O)o1	ST2 inh 36%
CC(C)COc1ccc2c(c1)c1c3c(nccn32)CCC1	ST2 inh 38.0%
CCN1CCN(C(=O)c2ccc3c(c2)ncn3C2CCCCC2)CC1	none
COc1c(/C=C2/OC(=O)c3c2cc(C)[nH]c3=O)ccc(Cl)c1Cl	none
NC(=O)c1cccn1Cc1cccc(Cl)c1	none
Cc1nc2c(C(=O)NCCN(C)C)cnn2c(C)c1Cc1c(F)cccc1Cl	none
CCOc1ccc(Sc2cc(C(=O)N3CCCC3)c3ccccc3n2)cc1	none
COc1ccccc1N1CCN(c2ncnc3sc(C(=O)O)c(C)c23)CC1	ST2 inh 40%!
CC(O)CNc1ccc(C(F)(F)F)cc1[N+](=O)[O-] (stereo not drawn)	none
O=C1CCCC2=C1C(c1ccc(OCc3ccc([N+](=O)[O-])cc3)cc1)C1=C(CCCC1=O)N2	none
COc1ccc(C2=C/C(=C3/c4ccccc4-c4ncccc43)C(=O)O2)c(OC)c1	ST2 inh 31%
Cc1ccc(N=Cc2c(Nc3ccccc3)nc3c(C)cccn3c2=O)cc1	none
CCn1c(NCc2ccccc2)nc2c1c(=O)[nH]c(=O)n2C	none
Cc1nn(C(=O)c2ccco2)c(C)c1Sc1ccccc1	none
O=C(Nc1cccc(Br)c1)c1cc2ccccc2oc1=O	none
C#CCn1cnc2c(cnn2-c2ccc(Cl)cc2)c1=O	none
COc1ccc(S(=O)(=O)Nc2cc(C)cc(C)c2)cc1	none
O=C1NCC2(CCCN(C(=O)Cc3c(F)cccc3Cl)CC2)O1 (stereo not drawn)	none
COc1ccc(/C=C2/C=C(c3cc(OC)ccc3OC)OC2=O)c(OC)c1	ST2 inh 40.0%
Cc1ccc(OCC(=O)Nc2cccc(NC(=O)c3cccs3)c2)cc1C	none
N#Cc1ccsc1NC(=O)CSc1ncnc2sc3c(c12)CCCC3	none
CC(NC(=O)c1c(F)cccc1F)C(c1cccs1)N1CCOCC1 (stereo not drawn)	none
O=C(Nc1c2c(nn1-c1cccc(Cl)c1)CS(=O)C2)c1cccs1 (stereo not drawn)	none
COc1ccc(Nc2nc3c(C)cccn3c(=O)c2C=NCc2ccccc2)cc1	ST2 inh 40%
COc1ccc(N(C(C)C(=O)Nc2ccc(Br)cc2)S(C)(=O)=O)cc1 (stereo not drawn)	none
Cc1cc(CNC(=O)[C@H](C)n2cnnn2)c2[nH]c(C)c(C)c2c1	none
Cn1c(C(=O)N2CCN(C(c3ccccc3)c3ccccc3)CC2)cc2c(=O)n3ccccc3nc21	none
Cc1cc2nc(-c3ccc(C)c(N)c3)oc2cc1C	none
O=C(c1cc2ncc(Br)cn2n1)N1CCOCC1	ST2 inh 38%
CCC(CC)C(=O)NC[C@H]1O[C@@H](CC(=O)Nc2ccccc2)[C@H](O)[C@@H]1O	none
